# The list is not random: actives were taken first. Their share in the collection is about 1.1%.
# SNCA expr inh: inhibitors of alpha-synuclein (SNCA) gene expression; HEK-293 SNCA-luciferase knock-in, luminescence, 24 h; Potency, µM (doses to about 57.2 µM), without a hit: at the top dose activity change, negative = inhibition, most hits filed as inhibitors; hit rate 0.17% among 140,000; AID 1671194;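 also: potency is read from the fitted curve at half-maximal effect; plate controls were DMSO cells for no effect and cell-free wells for full effect; nearly all actives have a fitted effect of over 45% in size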
# GPT2 inh: blocks human glutamate pyruvate transaminase 2 | Q8TD30 | Recombinant GPT2, coupled pyruvate oxidase/HRP Amplex Red fluorescence | Potency, µM (series often up to 57.7 µM), for inactives: at the top dose activity change, negative = inhibition, usual class: inhibitors | hit rate 0.25% among 100,000 | AID 1671188; also: potency is read from the fitted curve at half-maximal effect; nearly all actives have a fitted effect of over 60% in size
# Target sequence (Q8TD30 whole entry, looked up): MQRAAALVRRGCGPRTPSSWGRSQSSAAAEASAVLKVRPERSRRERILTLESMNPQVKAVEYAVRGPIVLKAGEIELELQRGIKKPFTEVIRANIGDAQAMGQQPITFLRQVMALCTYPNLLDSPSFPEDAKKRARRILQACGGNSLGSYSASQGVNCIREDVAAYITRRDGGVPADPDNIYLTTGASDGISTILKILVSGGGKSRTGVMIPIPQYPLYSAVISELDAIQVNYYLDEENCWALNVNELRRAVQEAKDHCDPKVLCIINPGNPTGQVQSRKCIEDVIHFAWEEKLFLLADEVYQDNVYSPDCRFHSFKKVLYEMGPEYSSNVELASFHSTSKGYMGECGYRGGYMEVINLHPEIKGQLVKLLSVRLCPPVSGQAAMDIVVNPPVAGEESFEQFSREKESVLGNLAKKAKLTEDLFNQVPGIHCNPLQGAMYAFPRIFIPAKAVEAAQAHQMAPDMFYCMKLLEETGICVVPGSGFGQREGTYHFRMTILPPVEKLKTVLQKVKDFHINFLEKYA
#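 Inhibition is scored from Amplex Red fluorescence generated when pyruvate oxidase and HRP act on pyruvate released by GPT2. Reactions contain 10ng/uL enzyme, 250uM a-KG and 2mM L-alanine and run 30 min at room temperature.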
# IP6K1 inh: inhibitors of human IP6K1; hit rate 0.81% among 140,000; activity change, % (series mostly up to about 58 µM); IP6K1 kinase, ADP-Glo luminescence, 2 h; hits give low values; Q92551; in the data active = activity change below about -25%
#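 ADP-Glo luminescence measures ADP made by human IP6K1 during a 2 h RT reaction with ATP/IP6 (mix at 1.3 mM/130 uM); top library doses 57.5 and 19.1 uM final.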
# HEK293 viab: reduces viability of HEK-293 SNCA reporter cells | HEK-293-SNCA-luc viability, GF-AFC fluorescence, 24 h | AID 1671193 | hit rate 0.12% among 150,000 | Potency, µM (doses to about 57.1 µM), without a hit: at the top dose activity change, negative = cytotoxicity, usual class: cytotoxic;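 also: potency is read from the fitted curve at half-maximal effect; 0% = DMSO-treated cells and -100% = medium-only wells without cells; nearly all actives have a fitted effect of over 30% in size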
#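 Cytotoxicity counterscreen: after 24 h compound treatment of genome-edited SNCA-luciferase HEK-293 cells, live-cell protease substrate GF-AFC read by fluorescence after 30 min; activity scaled between DMSO (0%) and medium-only (-100%), curves Hill-fitted.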
# IP6K1 conf: confirmation of human IP6K1 inhibitors. hit rate 13% among 1,200. AID 1645852. recombinant IP6K1 kinase, ADP-Glo luminescence, 2 h. shares compounds with IP6K1 inh. Potency, µM (highest dose often 49 µM), for inactives: at the highest dose activity change, negative = inhibition, usual class: inhibitors; also: potency is read from the fitted curve at half-maximal effect; nearly all actives have a fitted effect of over 65% in size
# * hit, by the source's call; i = inactive; ? = inconclusive; . = no result given; [ ] = remark or other dose. Unless noted, calls follow the shape of the dose curve; as a rule, active = well fitted curve in the direction sought with a large enough effect; inconclusive = small, poorly fitted or top-dose-only effect, or another doubt; inactive = no such curve, though single readings can be large; an effect the other way counts as inactive or inconclusive. Unless noted, % is scaled to controls: 0 for no effect and ±100 for the full control effect.
SMILES,SNCA expr inh,GPT2 inh,IP6K1 inh,HEK293 viab,IP6K1 conf
Cc1ccc(S(=O)(=O)c2cnc(SCC(=O)Nc3ccc4c(c3)OCCO4)[nH]c2=O)cc1C,8%,.,-25*,12%,?
Cn1cnnc1SCC(=O)Nc1cc(C(=O)O)cc(C(=O)O)c1,?,.,-30*,4%,-3%
Nc1nc(Nc2ccc(S(N)(=O)=O)cc2)nn1C(=O)c1c(F)cccc1F,?,-3%,-35*,?,?
Cc1ccc(S(=O)(=O)c2nc(-c3ccccc3)oc2N2CCCCCC2)cc1,-12%,.,11,-27%,.
CN(C)C/C=C/C(=O)Nc1cccc(C(=O)Nc2ccc(Nc3nccc(-c4cccnc4)n3)cc2)c1,.,?,-29*,?,?
Cc1nn(-c2ccccc2)c2c1C(C(C)C)N(C1CCN(C(=O)c3ccc(C(F)(F)F)cc3)C1)C2=O (stereo not given),.,.,-1,.,.
COc1cc(SC)ccc1C(=O)Nc1ccc(S(=O)(=O)Nc2nccc(C)n2)cc1,31%,.,1,2%,.
COc1ccccc1-c1cccc(CN2CCC(N[S+](=O)([O-])c3cccc(C(F)(F)F)c3)CC2)c1,.,.,16,.,.
Cc1ccc(/C=C/c2onc(C)c2S(=O)(=O)N2CCC(C(=O)N(CCC(C)C)Cc3ccco3)CC2)cc1,9%,.,-38*,3%,-9%
O=S(=O)(c1ccccc1)c1nc(-c2cccs2)oc1N1CCCCC1,-13%,.,-36*,3%,-16%
CN1CCC(NC(=O)c2ccc3c(c2)n(Cc2ccc(F)cc2)c(=O)c2ccnn23)CC1,7%,i,4,?,.
Cc1ccc(NC(=O)c2nc(S(C)(=O)=O)ncc2N(Cc2ccco2)Cc2cccs2)cc1C,4%,.,-14,?,.
CCc1oc2ccccc2c1C(=O)c1cc(I)c(O)c(I)c1,-13%[25.6 µM],0%,-56*,62%[23.9 µM],3.5µM*
COc1ccccc1NC(=O)c1cc(S(=O)(=O)N2CCN(c3ccccc3Cl)CC2)ccc1F,-2%,.,-11,6%,.
CC(C(=O)NCc1ccccc1)n1ccc2cc(S(=O)(=O)N3CCCC3)ccc21 (stereo not given),9%,.,-27*,-16%,-16%
COc1ccc(CNC(=O)C2CCN(c3nccc(Nc4ccccc4Cl)n3)CC2)cc1,-6%,-11%,-6,-7%,.
CCOC(=O)[C@H]1C[C@]2(CCCCN(CCOC)C2=O)N(C(=O)Cc2cccs2)[C@H]1c1ccco1,.,.,-6,.,.
Cc1oc(-c2ccc(C(=O)NCc3ccc(N(C)C)cc3)cc2)nc1COc1ccccc1,15%,.,-25*,-6%,-10%
Cn1ncc2c(C(=O)NCc3ccccc3)cc(-c3cccc(F)c3)nc21,.,.,4,.,.
COCCN1Cc2[nH]nc(-c3cccc(NC(C)=O)c3)c2CC1=O,39%[87.6 µM],-5%[88.5 µM],27,-1%[87.6 µM],.
O=C(Nc1ccccc1Cl)c1cc(S(=O)(=O)N2CCC3(CC2)OCCO3)ccc1F,-3%,.,-35*,5%,?
COc1cccc(N2CCN(S(=O)(=O)c3ccc(-c4cnc(C5CC5)o4)cc3)CC2)c1,25%,.,-35*,2%,?
COc1cccc(CN2C[C@H]3[C@H](C2)[S+](=O)([O-])C(C)(C)C(=O)N3CCOc2ccccc2)c1,3%,-1%,0,-3%,.
CCCc1nnc(C[C@@H]2C[C@@H](C(C)C)[C@H](CNCc3cccnc3)C=C2C)o1,?,-6%[88.5 µM],4,-19%[87.6 µM],.
Cc1ccc(S(=O)(=O)c2nc(-c3ccco3)oc2SCc2ccc(F)cc2)cc1,-4%,.,-28*,6%,-6%
SMILES,SNCA expr inh,GPT2 inh,IP6K1 inh,HEK293 viab,IP6K1 conf
COc1ccccc1N1CCN(C(=O)Cn2cccc2-c2nc(-c3ccc(F)cc3)no2)CC1,-13%,-9%,2,-3%,.
COCCNC(=O)c1ccc2c(=O)n(CCOC)c(SCC(=O)c3c[nH]c4ccccc34)nc2c1,?,.,-13,1%,.
CC(Oc1ccccc1)C(=O)OCc1cc(=O)n2nc(C(C)C)sc2n1 (stereo not given),20%,.,-30*,0%,-9%
COc1cc(NC(=O)CSc2nccn2C)cc(OC)c1OC,-8%,.,-4,-10%,.
Cn1c(=O)c(=O)n(C)c2cc(N3CCOCC3)c(NS(=O)(=O)c3ccc(Cl)cc3)cc21,-21%,.,-32*,1%,-4%
Cc1cc2c(C(C)C)c(O)c(O)c(C=O)c2c(O)c1-c1c(C)cc2c(C(C)C)c(O)c(O)c(C=O)c2c1O,?,?,-59*,?,?
COc1cc2ncnc(Nc3cccc(I)c3)c2cc1OC,.,i,-33*,-34%,12µM*
O=C1CC(c2ccc(F)cc2)c2c(c3ccccc3[nH]c2=O)O1 (stereo not given),-29%,.,-28*,5%,13%
CCOc1ccccc1CN1C(=O)c2ccccc2C1C(=O)NC1CCCCCC1 (stereo not given),-5%,.,-41*,?,-18%
Cc1oc2ccc(O)c(CN(C)Cc3ccccc3)c2c1C(=O)Nc1ccccc1,-29%,.,-28*,-26%,3%
COc1ccc(OCC(=O)NCc2ccc3c(c2)CCN3C(=O)c2ccc(F)cc2)cc1,-4%,.,-36*,20%,-9%
C#CCNC(=O)c1cc(-c2ccccc2F)nc2c1cnn2C,.,.,-5,.,.
CC(C)C(=O)Nc1cccc(C(=O)Nc2nnc(C(F)(F)F)s2)c1,71%,.,-29*,0%,-11%
COc1ccc(CCCc2nnc(SCC(=O)Nc3cccc(C)c3)o2)cc1,-11%,.,-33*,-3%,-13%
Cc1nn(-c2ccccc2)c2c1C(C)N(C1CN(C(=O)Nc3ccc(Cl)cc3)C1)C2=O (stereo not given),.,.,12,.,.
CC1CN(C(=O)CCC(=O)NCc2ccc(F)cc2)c2cc(Cl)ccc2O1 (stereo not given),25%,.,-25*,-4%,-7%
O=c1cc(-c2ccccc2)nc2cc(-c3ccc(F)cc3)[nH]n12,29%,.,-21,-2%,.
CCOc1ccccc1NC(=O)n1ncc2cc(Cl)ccc21,155%,.,-37*,1%,-6%
C[C@@H]1CCN(C(=O)CC#N)C[C@@H]1N(C)c1ncnc2[nH]ccc12,.,.,.,.,4%

# Screens: PubChem, National Center for Advancing Translational Sciences (NCATS)
